Assay outcomes: PubChem BioAssay, National Center for Advancing Translational Sciences (NCATS)
Most compounds without a hit are left out; they make up all but 2.1% or so of the library.
uPA generation – qHTS for Inhibitors of Cell Surface uPA Generation. cell surface uPA generation assay, qHTS. Potency, µM (top dose mostly 38.3 µM), for inactives: at the highest dose activity change, negative = inhibition, most hits filed as inhibitors. actives 0.31% (n = 330,000); active = well fitted inhibition curve with a large enough effect; inconclusive = small, poorly fitted or top-dose-only effect; inactive = no such curve, though single readings can be large or run the other way; tested in mouse RAW 264.7 cells; note: potency is the fitted concentration of half-maximal effect; % is set by controls: 0 for no effect and ±100 for the full control effect; nearly all actives have a fitted effect of over 55% in size
p53 reactivation – qHTS assay for re-activators of p53 using a Luc reporter; Potency, µM (doses to about 92.2 µM), for inactives: top-dose activity change, positive = activation, actives largely listed as activators; H1299 p53-A138V BP100-luciferase reporter, luminescence, 24 h; actives 0.063% (n = 320,000); note: potency is the fitted concentration of half-maximal effect; % of control where 0% means no effect; nearly all actives have a fitted effect of over 45% in size
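p53-null H1299 cells stably carrying temperature-sensitive p53-A138V and a BP100-luciferase reporter were pinned with compounds (4-point, 1:5 series) and held 24 hrs at 37 deg C. Luminescence was read 10 min after detection reagent.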
Mito fusion yeast – qHTS Assay for Small Molecule Inhibitors of Mitochondrial Division or Activators of Mitochondrial Fusion; S. cerevisiae fusion-defective mutant growth rescue, CellTiterGlo 48 h; Potency, µM (highest dose often 46.1 µM), for the others: top-dose growth rescue (activation), most hits filed as activators; actives 0.23% (n = 320,000); note: potency is the fitted concentration of half-maximal effect; % of control where 0% means no effect; nearly all actives have a fitted effect of over 45% in size
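Luminescent cell viability in 1536-well qHTS format served as the measure of rescued growth in ts fusion-mutant S. cerevisiae cultured on non-fermentable YPEG for 48 hours at 37C.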
ClpP mod – qHTS Assay for Activators of ClpP; ATP-dependent Clp protease proteolytic subunit (Bacillus subtilis (strain 168)), P80244; purified B. subtilis ClpP, FRET peptide cleavage, 20 min; Potency, µM (highest dose often 57.5 µM), without a hit: at the top dose activity change, negative = active; actives 1.9% (n = 340,000); active = well fitted falling curve with a large enough effect; inconclusive = small, poorly fitted or top-dose-only effect; inactive = no such curve, though single readings can be large or run the other way; note: potency is the fitted concentration of half-maximal effect; the source files actives as falling curves though it sought activators and does not explain the sign; nearly all actives have a fitted effect of over 65% in size
Target sequence (P80244 whole entry, looked up): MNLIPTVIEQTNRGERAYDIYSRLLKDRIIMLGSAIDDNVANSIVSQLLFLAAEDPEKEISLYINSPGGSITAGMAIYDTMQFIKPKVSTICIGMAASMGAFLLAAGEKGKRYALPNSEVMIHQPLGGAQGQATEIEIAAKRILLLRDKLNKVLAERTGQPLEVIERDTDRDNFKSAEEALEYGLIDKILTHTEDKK
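FRET quenching reversal measured ClpP activation: 10 microg/mL B. subtilis ClpP at pH 8 with the FRET-FV decapeptide, read at 430 nm after 320 nm excitation. The 20-min minus 0-min signal was scaled between DMSO/no-enzyme wells and ADEP (5.8 microM final).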
Giardia killer – Small Molecules that selectively kill Giardia lamblia: qHTS; activity change, % at 7.66 µM, hits read low; actives 0.15% (n = 340,000); AID 540267, 2011; Giardia lamblia trophozoite viability; in the data active = activity change below about -80%; inconclusive = between about -30% and that limit;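 note: parasites exposed to compound for two days anaerobically before the ATP read; % is set by controls: 0 for no effect and ±100 for the full control effect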
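Media and compound were dispensed first, then trophozoites at 100 cells/well; plates sat 48 hrs at 37 deg C without oxygen before ATP luminescence reagent was added and read after 15-30 min at room temperature.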
B2AR arrestin – qHTS assay of beta-arrestin-biased ligands of beta2-adrenergic receptor | beta-arrestin recruitment to beta2AR, cell-based reporter | Potency, µM (top dose mostly 46.1 µM), for the others: at the highest dose activation, usual class: activators | actives 0.02% (n = 330,000);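 note: potency is the fitted concentration of half-maximal effect; 0% = DMSO controls and full agonism = EC100 isoproterenol or metaproterenol; nearly all actives have a fitted effect of over 65% in size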
Target sequence (P07550 whole entry, looked up): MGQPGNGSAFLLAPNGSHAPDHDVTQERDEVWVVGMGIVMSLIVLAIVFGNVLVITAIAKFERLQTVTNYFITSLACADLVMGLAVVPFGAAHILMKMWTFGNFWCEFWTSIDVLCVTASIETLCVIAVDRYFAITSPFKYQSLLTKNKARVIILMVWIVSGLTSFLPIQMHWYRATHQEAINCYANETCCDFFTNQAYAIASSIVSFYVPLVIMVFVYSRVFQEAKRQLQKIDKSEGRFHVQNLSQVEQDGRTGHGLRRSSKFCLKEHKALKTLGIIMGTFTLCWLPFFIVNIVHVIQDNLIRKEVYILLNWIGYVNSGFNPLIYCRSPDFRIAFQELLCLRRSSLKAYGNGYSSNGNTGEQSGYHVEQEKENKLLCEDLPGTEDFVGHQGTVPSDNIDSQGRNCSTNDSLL
An asterisk follows results filed as active; ? = inconclusive; · = no result given; ! = repeats disagree. Unless noted, calls come from the whole dose curve; as a rule, active = well fitted curve in the direction sought with a large enough effect; inconclusive = small, poorly fitted or top-dose-only effect, or another doubt; inactive = no such curve, though single readings can be large; an effect the other way counts as inactive or inconclusive.

SMILES	uPA generation	p53 reactivation	Mito fusion yeast	ClpP mod	Giardia killer	B2AR arrestin
CN(Cc1ccc(Cl)cc1)C(=O)CCl	7.9µM*	-12%	2%	1%	-5	0%
Cc1c(NC(=O)c2cccs2)cccc1-c1nc2ccccc2s1	1%	19%	16µM*	-1%	-19	3%
COc1ccc(CCNC(=O)c2cc(-c3ccc(C)cc3)nc3n[nH]c(-c4ccccc4)c23)cc1OC	·	·	·	13µM*	·	·
CC(CC(=O)Nc1ncc([N+](=O)[O-])s1)c1ccccc1 (configuration not stated)	1%	15%	10%	·	-86*	-1%
Cc1ccc(Cl)cc1NC(=O)Cn1c(SCC(=O)NCc2ccccc2)nc2ccccc21	·	·	·	3%	·	·
Cc1ccc(NC(=O)C2(C)Cc3ccccc3C(=O)O2)c(C)c1 (configuration not stated)	·	·	·	0%	·	·
COc1ccc(N(C(=O)CCl)C(C)(C(=O)Nc2c(C)cccc2C)c2ccccn2)cc1 (configuration not stated)	15%	-19%	-2%	-1%	30	13µM*
COc1ccc(C=C(c2ccc(OC)cc2)c2ccc(OC)cc2)cc1	10%	4%	1%	32µM*	-6	0%
Cc1ccccc1-n1c(CSC(=N)N)nc2ccccc2c1=O	-5%	8%	-3%	11µM*	-16	0%
CCOc1ccc2[nH]c3c(N4CCN(c5ccccn5)CC4)ncnc3c2c1	·	-31%	13%	28µM*	2	0%
CSc1cccc(NC(=O)N2CCN(c3cc(-c4noc(C)n4)ccc3C)CC2)c1	·	·	·	-5%	·	·
O=C(CSc1n[nH]c(-c2ccccc2)n1)NCCc1ccccc1	·	·	·	0%	·	·
Cn1cc(Br)c(C(=O)Nc2sc3c(c2C(N)=O)CCC3)n1	-5%	13%	-2%	-4%	-2	0%
Cc1nn(-c2ccc(N3CCCC3)nn2)c(C)c1CCC(=O)NCc1ccc(F)cc1	·	·	·	-2%	·	·
Cc1ccc(C(=O)N/N=C\c2ccc([N+](=O)[O-])o2)cn1	-14%	-12%	-9%	·	?	0%
CCOc1ccc(C(=O)c2cn(Cc3ccc(OC)cc3)c3cc(OC)c(OC)cc3c2=O)cc1	·	·	·	-1%	·	·
Cc1onc(-c2ccccc2Cl)c1C(=O)O/N=C(\N)c1ccc([N+](=O)[O-])o1	4.5µM*	3%	18%	3%	?	0%
CCOC(=O)c1sc(NC(=O)C(C)(C)C)cc1C	11µM*	?	20%	1%	-13	0%
COCCCNC(=O)c1c(N)n(-c2ccc(S(N)(=O)=O)cc2)c2nc3ccccc3nc12	13%	0%	-3%	16µM*	-11	0%
COc1ccc(NC(=O)c2c(C)oc3ccc(O)c(CN4CCN(Cc5ccccc5)CC4)c23)cc1Cl	·	·	·	-5%	·	·
O=C(Cc1ccccc1)NCCn1ccc2ccccc21	4%	13%	-1%	-2%	-18	0%
CC1(C)NC(=O)N(CC(O)CNC23CC4CC(CC(C4)C2)C3)C1=O (configuration not stated)	3%	5%	-8%	28µM*	1	0%
COc1ccc(CCNc2nc3c(c(=O)n(C)c(=O)n3C)n2Cc2ccc(F)cc2)cc1OC	·	·	·	0%	·	·
CC(C)(C)C(=O)Nc1cc(S(=O)(=O)Nc2ccc(Cl)cc2)ccc1Cl	0%	7%	18µM*	-2%	19	-2%
Cc1ccc2[nH]c(=O)c(-c3noc(C(C)C)n3)cc2c1	-14%	-1%	1%	5%	-5	0%
SMILES	uPA generation	p53 reactivation	Mito fusion yeast	ClpP mod	Giardia killer	B2AR arrestin
CC(C)Nc1ncnc2c1cnn2-c1ccc(Cl)cc1	13µM*	3%	27%	4%	?	0%
CC(OC(=O)CCN=C1NS(=O)(=O)c2ccccc21)C(=O)Nc1ccc(F)c(F)c1F (configuration not stated)	-1%	6%	3%	32µM*	8	0%
COc1ccc(C2N=C(Nc3nc4ccccc4o3)NC3=C2C(=O)CC(C)(C)C3)cc1 (configuration not stated)	·	·	·	4%	-17	·
CC(C(=O)N1CCCCC1)n1sc2ccccc2c1=O (configuration not stated)	-4%	11µM*	-1%	-1%	2	0%
COc1ccc(C(=O)Nc2ccc3nc(SCC(=O)N(C)c4ccccc4)sc3c2)cc1	·	·	·	-19%	·	·
COCCn1ccc2c(OCC(=O)NCc3ccc(C)cc3)cccc2c1=O	?	-2%	-4%	28µM*	1	0%
Cc1cccc(CN2CCN(C3CN(Cc4ccc([N+](=O)[O-])cc4)S(=O)(=O)C3)CC2)c1 (configuration not stated)	·	·	·	1%	·	·
COc1ccc(C(=O)COc2ccccc2C(N)=O)cc1	0%	3%	-5%	·	-6	-1%
CN1C(=O)/C(=C/c2ccc(O)c([N+](=O)[O-])c2)N(C)C1=S	8%	-8%	5%	1%	-91*	0%
O=C(Cn1nc(-c2ccc(Cl)cc2)ccc1=O)NCCCN1CCN(Cc2ccccc2)CC1	-4%	9%	-4%	32µM*	-21	0%
CCOC(=O)c1ccc(NC(=O)c2c(N3CCCC3=O)c3cc(OC)ccc3n2C)cc1	·	·	·	-8%	·	·
FC(F)(F)c1cc(-c2ccco2)nc(-n2nc(C(F)(F)F)cc2C2CC2)n1	·	8%	0%	28µM*	10	0%
CCCCOc1ccc(C(=O)NCCc2csc3nc(-c4ccccc4F)nn23)cc1	·	·	·	1%	·	·
OC(C1=C/C(=C\c2ccncc2)c2ccccc21)c1ccncc1 (configuration not stated)	·	·	·	-1%	·	·
O=C(Nc1ccc2oc(-c3ccccc3)nc2c1)C1CCCO1 (configuration not stated)	-3%	?	18%	-1%	-16	0%
CCOc1ccc(NC(=O)Nc2nnc(CC)s2)cc1	0%	6%	2%	28µM*	5	0%
O=C(O)C(=Cc1cccc([N+](=O)[O-])c1)c1ccc(Cl)cc1	0%	·	·	25µM*	1	·
COc1cccc2sc(NN)nc12	3%	1%	9%	·	-16	0%
CCOC(=O)c1cc2c(=O)n3ccccc3nc2n(Cc2ccco2)c1=NC(=O)c1cccnc1	0%	-8%	-1%	3.2µM*	7	-1%
